# According to ChEMBL document CHEMBL1961873, “Compounds: GSK PKIS; Assays: Nanosyn kinase panel” (2012):
# Values joined by “and” are separate entries in the source; they are usually repeats but may differ in a detail not shown here. Equal entries are not always repeated.
# How the values were obtained:
# [1] = biological target: T1, Serine/threonine-protein kinase TBK1 (Homo sapiens) (UniProt Q9UHD2); conditions: at 1 µM;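 also: values are mean inhibition of TBK1, screened as part of the GSK published kinase inhibitor set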
# T1 sequence (whole entry): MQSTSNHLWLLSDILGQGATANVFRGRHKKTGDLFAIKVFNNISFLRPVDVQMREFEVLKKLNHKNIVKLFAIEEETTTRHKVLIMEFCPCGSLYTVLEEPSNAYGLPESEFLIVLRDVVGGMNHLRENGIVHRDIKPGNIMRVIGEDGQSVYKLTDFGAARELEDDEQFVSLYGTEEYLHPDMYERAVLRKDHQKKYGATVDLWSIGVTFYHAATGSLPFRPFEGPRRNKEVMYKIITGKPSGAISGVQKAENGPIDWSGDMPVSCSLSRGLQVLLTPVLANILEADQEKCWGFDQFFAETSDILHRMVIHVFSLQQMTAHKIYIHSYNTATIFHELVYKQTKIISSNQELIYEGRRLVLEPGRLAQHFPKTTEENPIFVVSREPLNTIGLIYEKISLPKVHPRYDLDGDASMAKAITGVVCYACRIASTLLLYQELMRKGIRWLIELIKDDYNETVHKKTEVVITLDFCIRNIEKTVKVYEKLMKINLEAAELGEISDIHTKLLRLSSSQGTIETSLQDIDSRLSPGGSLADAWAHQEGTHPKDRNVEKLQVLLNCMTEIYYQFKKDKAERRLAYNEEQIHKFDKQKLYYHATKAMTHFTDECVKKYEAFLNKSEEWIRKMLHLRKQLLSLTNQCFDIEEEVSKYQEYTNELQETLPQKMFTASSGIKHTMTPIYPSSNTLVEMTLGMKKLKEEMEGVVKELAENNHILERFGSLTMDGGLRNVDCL
# [2] = biological target: T2, Testis-specific serine/threonine-protein kinase 1 (Homo sapiens) (UniProt Q9BXA7); conditions: at 0.1 µM
# T2 sequence (whole entry): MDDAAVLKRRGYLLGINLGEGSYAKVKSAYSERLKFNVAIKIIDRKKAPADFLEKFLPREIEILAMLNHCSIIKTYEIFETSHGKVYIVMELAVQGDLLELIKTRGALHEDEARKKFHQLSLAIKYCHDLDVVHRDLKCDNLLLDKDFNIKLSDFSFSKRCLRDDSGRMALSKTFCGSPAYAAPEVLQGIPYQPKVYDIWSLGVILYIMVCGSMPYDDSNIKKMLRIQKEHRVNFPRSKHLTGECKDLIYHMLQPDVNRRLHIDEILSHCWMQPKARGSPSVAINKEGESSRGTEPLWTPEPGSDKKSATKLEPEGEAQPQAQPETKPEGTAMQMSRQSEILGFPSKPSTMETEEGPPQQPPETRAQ
# [3] = biological target: T2, Testis-specific serine/threonine-protein kinase 1 (Homo sapiens); conditions: at 1 µM
# [4] = biological target: T3, Testis-specific serine/threonine-protein kinase 2 (Homo sapiens) (UniProt Q96PF2); conditions: at 0.1 µM
# T3 sequence (whole entry): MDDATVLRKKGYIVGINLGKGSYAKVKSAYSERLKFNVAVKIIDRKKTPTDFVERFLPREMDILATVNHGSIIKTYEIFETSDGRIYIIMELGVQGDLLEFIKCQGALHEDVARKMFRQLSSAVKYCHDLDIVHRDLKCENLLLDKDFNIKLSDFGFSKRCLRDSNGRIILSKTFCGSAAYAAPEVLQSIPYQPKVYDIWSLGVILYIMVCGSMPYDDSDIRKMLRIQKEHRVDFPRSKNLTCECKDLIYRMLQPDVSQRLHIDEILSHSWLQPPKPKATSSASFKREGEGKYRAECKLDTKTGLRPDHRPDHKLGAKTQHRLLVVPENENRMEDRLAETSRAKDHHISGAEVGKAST
# [5] = biological target: T3, Testis-specific serine/threonine-protein kinase 2 (Homo sapiens); conditions: at 1 µM
# [6] = biological target: Casein kinase I isoform alpha (Homo sapiens) (UniProt P48729); conditions: at 0.1 µM
# Casein kinase I isoform alpha (Homo sapiens), sequence (P48729 2-337 limits assumed): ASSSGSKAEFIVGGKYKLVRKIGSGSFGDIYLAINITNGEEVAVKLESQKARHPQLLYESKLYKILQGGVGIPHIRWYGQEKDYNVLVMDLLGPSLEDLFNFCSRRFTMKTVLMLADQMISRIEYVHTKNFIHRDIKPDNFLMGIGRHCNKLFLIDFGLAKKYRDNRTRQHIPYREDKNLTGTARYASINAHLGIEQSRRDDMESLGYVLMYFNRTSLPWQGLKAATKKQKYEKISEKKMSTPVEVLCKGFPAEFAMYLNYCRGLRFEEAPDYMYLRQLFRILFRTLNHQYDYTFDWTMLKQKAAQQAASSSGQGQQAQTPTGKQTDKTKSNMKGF
# [7] = biological target: Casein kinase I isoform alpha (Homo sapiens) (UniProt P48729); conditions: at 1 µM
# [8] = biological target: Casein kinase I isoform gamma-1 (Homo sapiens) (UniProt Q9HCP0); conditions: at 0.1 µM
# Casein kinase I isoform gamma-1 (Homo sapiens), sequence (Q9HCP0 whole entry, looked up, canonical isoform): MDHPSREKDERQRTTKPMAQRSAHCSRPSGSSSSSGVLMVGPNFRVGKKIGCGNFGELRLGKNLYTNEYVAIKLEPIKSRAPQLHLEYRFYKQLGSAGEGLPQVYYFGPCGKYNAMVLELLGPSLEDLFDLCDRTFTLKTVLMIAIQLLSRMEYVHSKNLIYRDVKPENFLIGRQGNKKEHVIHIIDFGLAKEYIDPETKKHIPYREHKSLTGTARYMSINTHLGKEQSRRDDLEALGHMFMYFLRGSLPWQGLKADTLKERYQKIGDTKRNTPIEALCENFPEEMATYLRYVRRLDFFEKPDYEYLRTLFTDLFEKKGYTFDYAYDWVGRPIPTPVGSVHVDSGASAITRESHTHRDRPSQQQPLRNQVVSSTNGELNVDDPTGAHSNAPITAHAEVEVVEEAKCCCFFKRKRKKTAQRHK
# [9] = biological target: Casein kinase I isoform gamma-1 (Homo sapiens) (UniProt Q9HCP0); conditions: at 1 µM
# [10] = biological target: Casein kinase I isoform gamma-2 (Homo sapiens) (UniProt P78368); conditions: at 0.1 µM
# Casein kinase I isoform gamma-2 (Homo sapiens), sequence (P78368 whole entry, looked up, canonical isoform): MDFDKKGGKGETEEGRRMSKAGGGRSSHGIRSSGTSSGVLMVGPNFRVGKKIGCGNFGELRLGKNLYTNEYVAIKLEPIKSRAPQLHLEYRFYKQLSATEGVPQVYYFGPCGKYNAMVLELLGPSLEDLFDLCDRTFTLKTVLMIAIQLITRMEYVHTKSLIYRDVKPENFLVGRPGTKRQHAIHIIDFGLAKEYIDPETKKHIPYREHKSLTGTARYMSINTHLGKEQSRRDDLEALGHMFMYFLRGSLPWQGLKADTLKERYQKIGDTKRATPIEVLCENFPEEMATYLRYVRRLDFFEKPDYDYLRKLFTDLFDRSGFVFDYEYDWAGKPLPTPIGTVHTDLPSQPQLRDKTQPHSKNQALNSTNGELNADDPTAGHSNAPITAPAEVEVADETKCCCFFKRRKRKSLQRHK
# [11] = biological target: Casein kinase I isoform gamma-2 (Homo sapiens) (UniProt P78368); conditions: at 1 µM
# [12] = biological target: Casein kinase I isoform gamma-3 (Homo sapiens) (UniProt Q9Y6M4); conditions: at 0.1 µM
# Casein kinase I isoform gamma-3 (Homo sapiens), sequence (Q9Y6M4 whole entry, looked up, canonical isoform): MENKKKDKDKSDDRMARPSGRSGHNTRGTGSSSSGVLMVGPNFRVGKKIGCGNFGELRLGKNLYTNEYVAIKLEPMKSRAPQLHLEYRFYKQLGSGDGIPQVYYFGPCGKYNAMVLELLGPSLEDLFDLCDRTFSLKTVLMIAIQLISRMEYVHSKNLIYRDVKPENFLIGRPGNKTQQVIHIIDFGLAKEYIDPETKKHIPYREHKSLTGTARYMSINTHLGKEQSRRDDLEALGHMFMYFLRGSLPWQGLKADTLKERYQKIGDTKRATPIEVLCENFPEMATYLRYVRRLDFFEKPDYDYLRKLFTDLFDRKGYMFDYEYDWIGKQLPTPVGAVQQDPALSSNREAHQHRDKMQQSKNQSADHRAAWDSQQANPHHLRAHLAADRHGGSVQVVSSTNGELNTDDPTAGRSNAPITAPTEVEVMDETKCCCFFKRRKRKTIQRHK
# [13] = biological target: Casein kinase I isoform gamma-3 (Homo sapiens) (UniProt Q9Y6M4); conditions: at 1 µM
# [14] = biological target: Cyclin-dependent kinase 1 (Homo sapiens) (UniProt P06493); conditions: at 0.1 µM
# Cyclin-dependent kinase 1 (Homo sapiens), sequence (P06493 whole entry, looked up): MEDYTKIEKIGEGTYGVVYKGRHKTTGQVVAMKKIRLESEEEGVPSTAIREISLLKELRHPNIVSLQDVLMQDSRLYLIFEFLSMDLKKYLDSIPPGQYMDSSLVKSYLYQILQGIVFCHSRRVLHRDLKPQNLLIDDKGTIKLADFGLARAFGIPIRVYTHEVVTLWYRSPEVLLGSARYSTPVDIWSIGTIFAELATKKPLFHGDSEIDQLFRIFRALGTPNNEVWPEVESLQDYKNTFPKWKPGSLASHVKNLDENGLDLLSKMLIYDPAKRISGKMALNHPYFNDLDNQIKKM
# [15] = biological target: Cyclin-dependent kinase 1 (Homo sapiens) (UniProt P06493); conditions: at 1 µM
# [16] = biological target: Cyclin-dependent kinase 2 (Homo sapiens) (UniProt P24941); conditions: at 0.1 µM
# [17] = biological target: Cyclin-dependent kinase 2 (Homo sapiens) (UniProt P24941); conditions: at 1 µM
# [18] = biological target: Cyclin-dependent kinase 2 (Homo sapiens) (UniProt P24941); conditions: at 0.1 µM; remark: listed apart in the source
# [19] = biological target: Cyclin-dependent kinase 2 (Homo sapiens) (UniProt P24941); conditions: at 1 µM; remark: listed apart in the source
# [20] = biological target: CDK3/Cyclin E (Homo sapiens) (UniProt P24864+Q00526); conditions: at 0.1 µM;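 also: reported percentages are mean inhibition values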
# CDK3/Cyclin E (Homo sapiens), sequence (P24864 whole entry, looked up): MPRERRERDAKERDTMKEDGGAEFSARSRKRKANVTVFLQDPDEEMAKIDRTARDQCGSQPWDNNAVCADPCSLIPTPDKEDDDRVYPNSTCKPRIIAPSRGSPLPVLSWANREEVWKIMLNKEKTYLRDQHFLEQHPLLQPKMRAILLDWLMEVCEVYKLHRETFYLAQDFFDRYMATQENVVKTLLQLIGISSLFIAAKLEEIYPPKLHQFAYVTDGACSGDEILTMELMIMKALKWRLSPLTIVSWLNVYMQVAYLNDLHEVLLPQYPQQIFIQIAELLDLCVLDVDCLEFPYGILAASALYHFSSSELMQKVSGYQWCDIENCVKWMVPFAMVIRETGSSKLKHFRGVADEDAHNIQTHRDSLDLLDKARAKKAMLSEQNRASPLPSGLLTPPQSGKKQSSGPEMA
# CDK3/Cyclin E (Homo sapiens), sequence (Q00526 whole entry, looked up): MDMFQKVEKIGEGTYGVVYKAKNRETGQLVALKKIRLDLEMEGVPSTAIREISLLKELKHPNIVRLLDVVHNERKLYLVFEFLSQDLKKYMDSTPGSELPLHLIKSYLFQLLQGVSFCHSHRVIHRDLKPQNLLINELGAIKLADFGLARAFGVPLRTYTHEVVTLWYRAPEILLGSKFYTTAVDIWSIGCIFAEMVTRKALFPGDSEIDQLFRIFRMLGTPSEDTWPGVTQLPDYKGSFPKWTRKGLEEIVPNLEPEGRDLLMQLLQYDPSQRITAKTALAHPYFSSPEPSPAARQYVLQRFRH
SMILES,inhibition [1],inhibition [2],inhibition [3],inhibition [4],inhibition [5],inhibition [6],inhibition [7],inhibition [8],inhibition [9],inhibition [10],inhibition [11],inhibition [12],inhibition [13],inhibition [14],inhibition [15],inhibition [16],inhibition [17],inhibition [18],inhibition [19],inhibition [20]
CS(=O)(=O)CCNCc1ccc(-c2ccc3ncnc(Nc4ccc(OCc5ccccc5)cc4)c3c2)o1,3.03%,3.31%,4.28%,5.73%,2.17%,4.49%,1.55%,2.67%,3.35%,2.72%,2.81%,2.43%,1.23%,0.68%,-4.99%,1.6%,2.53%,2.45%,3.9%,-1.1%
COc1c(C(N)=O)cc(-c2ccc(Cl)cc2)cc1-c1ccc(S(N)(=O)=O)cc1,3.5%,4.67%,5.11%,2.57%,2.89%,5.95%,12.6%,4.33%,6.12%,4.61%,5.53%,3.12%,5.9%,2.31%,-0.03%,3.12%,3.62%,2.17%,3.13%,-4.73%
NC(=O)c1ccc2c(-c3ccnc(NCCCO)n3)c(-c3ccc(F)cc3)nn2c1,4.69%,3.95%,3.68%,2.67%,2.23%,25.3%,67.6%,7.1%,19.8%,5.87%,19.9%,8.09%,29%,1.5%,1.54%,-0.03%,1.7%,3.22%,4.45%,2.38%
CN(C)CCNC(=O)Nc1ccc(N(C)c2ccnc(Nc3ccc(CS(C)(=O)=O)cc3)n2)cc1,5.74%,2.28%,5.73%,0.57%,-1.45%,2.02%,5.94%,3.74%,4.96%,4.73%,4.71%,2.93%,4.26%,0.42%,2.58%,1.03%,0.46%,3.93%,5.24%,1.45%
CN1CCC(C(=O)Nc2n[nH]c3nc(-c4ccc(O)cc4)c(Br)cc23)CC1,6.1% and 2.08%,5.11% and 0.23%,7.56% and 2.61%,3.45% and 1.03%,5.78% and 1.94%,2.56% and 1.97%,5.54% and 3%,0.95% and 1.75%,4.18% and 2.3%,1.05% and 1.85%,2.84% and 1.66%,-0.75% and 1.55%,3.27% and 0.25%,7.05% and 10.3%,43.7% and 42.6%,16.2% and 18.6%,63.1% and 63.2%,9.58% and 5.38%,38.8% and 32.5%,12.5% and 12.3%
O=C(O[C@H]1CN[C@H](C#Cc2cc3ncnc(Nc4ccc5c(ccn5Cc5cc(F)ccc5F)c4)c3s2)C1)N1CCOCC1,2.11%,3.63%,4.15%,2.52%,1.57%,2.93%,5.4%,4.17%,5.41%,3.09%,5.86%,2.96%,4.98%,-0.04%,1.97%,1.56%,4.93%,3.67%,2.07%,4.08%
Cc1cc(O)cc(C)c1/C=C/c1cncc(C(=O)OC(C)(C)C)c1,2.33%,2.62%,1.67%,1.48%,1.69%,1.27%,3.48%,2.21%,2.97%,1.74%,3.13%,2.26%,3.16%,0.41%,3.26%,1.03%,0.25%,2.66%,6.74%,0.28%
CNC(=O)c1cncc(/C=C/c2ccccc2C)c1,6.39%,4.49%,5.13%,3.39%,2.6%,1.22%,5.05%,2.73%,3.62%,2.46%,2.72%,2.23%,3.55%,1.72%,7.81%,1.87%,11%,12%,16.4%,7.08%
c1ccc(-c2n[nH]cc2-c2ccnc(-c3ccc(OCCn4ccnc4)cc3)c2)nc1,0.29%,1.73%,2.8%,2.08%,1.93%,3.33%,18.1%,0.69%,3.14%,0.83%,4.02%,0.42%,5.22%,-0.35%,1.46%,1.03%,-8.72%,2.23%,5.64%,2.33%
